Compound activity deposited in PubChem by National Center for Advancing Translational Sciences (NCATS).
Cruzain inh Det = inhibitors of Trypanosoma cruzi cruzain with detergent | P25779 | purified cruzain, Z-FR-AMC fluorescence, 0.01% Triton | AID 1478 | Potency, µM, for the others: max response, negative = inhibition, most hits filed as inhibitors | 200,000 tested, 0.43% active;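 note: plate controls were neutral wells for no effect and buffer without enzyme for full effect; nearly all actives have a fitted effect of over 40% in size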
Target sequence (P25779 123-467 limits assumed): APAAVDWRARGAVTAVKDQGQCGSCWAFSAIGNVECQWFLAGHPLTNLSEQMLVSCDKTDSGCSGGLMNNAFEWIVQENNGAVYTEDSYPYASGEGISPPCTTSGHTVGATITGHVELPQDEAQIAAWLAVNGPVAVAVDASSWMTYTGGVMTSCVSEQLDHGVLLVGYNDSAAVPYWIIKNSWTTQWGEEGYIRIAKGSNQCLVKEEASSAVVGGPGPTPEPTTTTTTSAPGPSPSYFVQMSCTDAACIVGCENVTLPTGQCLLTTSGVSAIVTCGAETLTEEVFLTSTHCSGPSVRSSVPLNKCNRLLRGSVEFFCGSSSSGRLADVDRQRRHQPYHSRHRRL
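Cysteine protease activity tested under reducing, mildly acidic conditions (100 mM sodium acetate pH 5.5, 5 mM DTT) plus 0.01% Triton X-100. Cruzain 1.5 nM; substrate Z-FR-AMC 2 uM; 15 min compound preincubation at room temperature.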
Cruzain inh noDet = blocks cruzain activity in detergent-free assay | 200,000 tested, 2.3% active | P25779 | Potency, µM, for the others: max response, negative = inhibition, most hits filed as inhibitors | AID 1476 | purified cruzain, Z-FR-AMC fluorescence, no detergent;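 note: plate controls were enzyme without inhibitor for no effect and buffer without enzyme for full effect; nearly all actives have a fitted effect of over 40% in size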
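Detergent-free condition (0.00005% Triton X-100) in acetate buffer pH 5.5 with DTT. 1.5 nM enzyme and compound were pre-mixed 15 min, then 2 uM Z-FR-AMC substrate added; reaction progress from fluorescence change between first and third reads (60 s).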
* hit, by the source's call; ? = inconclusive. Shown are actives, neighbours in structure and some others; about 2.5% of the full set was active somewhere. Calls come from the whole dose curve; as a rule, active = well fitted curve in the direction sought with a large enough effect; inconclusive = small, poorly fitted or top-dose-only effect, or another doubt; inactive = no such curve, though single readings can be large; an effect the other way counts as inactive or inconclusive. Potency is the fitted concentration of half-maximal effect.

SMILES	Cruzain inh Det	Cruzain inh noDet
COc1ccc(CNC(=O)Cc2c(C)c3c(O)cc(C)cc3oc2=O)cc1	0%	-4%
COc1cc(-c2cccs2)cc(=O)c2c(C)oc(C)c12	-5%	20µM*
COc1ccc(CCNC(=O)CCCCn2c(=O)c3ccccc3n(Cc3ccc(Cl)cc3)c2=O)cc1OC	-4%	?
Cc1cccc(NC(=O)C2CCCC2)c1	-1%	9%
Cc1ccc(Cl)cc1N1CCN(S(=O)(=O)c2ccc3[nH]c4c(c3c2)CCCCC4)CC1	0%	5µM*
O=S(=O)(Nc1ccc(-c2ccc(N3CCCCC3)nn2)cc1)c1ccc(OC(F)(F)F)cc1	-5%	17%
COc1ccc(Cn2ccnc2SCC(=O)Nc2cc(C(F)(F)F)ccc2Cl)cc1	-11%	5%
Cc1ccccc1Nc1cc(C(=O)NC2CCC(C)CC2)c2ccccc2n1 (configuration not stated)	-4%	0%
COc1cccc(/C=c2\s/c(=C/C(=O)c3ccc(C)cc3)[nH]c2=O)c1OC	-2%	-20%
COc1ccc(N(C(=O)COc2c(C)cccc2C)S(=O)(=O)c2ccc(Cl)cc2)cc1	-4%	?
CC(=O)c1cccc(NC(=O)CSc2nc(=O)n(Cc3ccco3)c3c2CCC3)c1	-1%	-5%
COc1ccccc1NC(=O)c1ccc(NS(=O)(=O)c2ccc(F)c(F)c2F)cc1	-1%	-18%
O=C(/C=C/c1ccccc1Cl)NC(=S)Nc1ccccc1C(=O)NC1CCCCC1	1%	4µM*
CN1C(=O)/C(=C/c2cc(N=Nc3ccccc3)ccc2O)SC1=S	-5%	16µM*
COc1ccc2c(c1)Cc1sc(NC(=O)c3cccc(Br)c3)nc1-2	-2%	?
COc1ccc(Cl)cc1NC(=O)CSc1nc2ccccc2nc1N1CCCCC1	-2%	?
CCc1ccc(C2C(C#N)=C(N)SC(N)=C2C#N)cc1	-18%	-12%
O=C(Nc1ncc(Cc2ccccc2Cl)s1)c1ccc([N+](=O)[O-])cc1	-2%	?
COc1ccc(OC)c(NC(=O)CCCOc2cc(=O)n(C)c3ccccc23)c1	2%	?
Cc1ccc2c(CC(=O)N3CCc4ccccc43)coc2c1	-10%	0%
O=C(Nc1nc2ccc(Cl)cc2s1)c1ccc(Br)o1	0%	20µM*
CCOC(=O)c1sc(N(Cc2ccccc2)C(=O)COC(=O)c2ccc(O)cc2)nc1C	-5%	16µM*
CCCCC[C@H](O)/C=C/C=C\C/C=C\C=C\[C@@H](O)CCCC(=O)O	5%	-5%
CCCCc1cc(=O)oc2c(CN3CCCC3)c(O)ccc12	25µM*	?
COc1cc(Cl)c(C)cc1NC(=O)CC(c1ccc(F)cc1)N1Cc2ccccc2C1=O (configuration not stated)	-4%	3%
SMILES	Cruzain inh Det	Cruzain inh noDet
N/C(=N\OC(=O)Oc1ccccc1)c1cccc([N+](=O)[O-])c1	-7%	4%
COC(=O)c1cc(=O)c(O)c2c(O)c(O)ccc2c1	-22%	-13%
Cc1ccc(C(=O)NCC(=O)OCC(=O)NC2CCS(=O)(=O)C2)cc1C (configuration not stated)	16µM*	25µM*
Cc1cc2nc(-c3ccc(SCC(=O)N4CCc5ccccc54)nc3)[nH]c2cc1C	-2%	16µM*
CCCN(CCC)CCCNC(=O)c1sc2nc3n(c(=O)c2c1C)CCC3	-4%	-3%
CCn1c2ccccc2c2cc(/C=N/n3cnnc3)ccc21	-11%	-7%
COc1ccc(OC)c(NC(=O)C2Cc3ccccc3CN2S(=O)(=O)c2ccc(F)cc2)c1 (configuration not stated)	-3%	?
COc1ccc(OCCSCc2nnc(NC(=O)Nc3ccc(Cl)cc3)s2)cc1	-2%	13µM*
CCOc1ccc(C(=O)Nc2cc(-c3ccccc3)no2)cc1	-2%	20µM*
CCOC(=O)CSc1nc(-c2ccc(F)cc2)cc(C(F)(F)F)c1C#N	-1%	5%
O=C(Cc1nc2ccccc2[nH]1)N/N=C/c1ccccc1	-4%	7%
COc1ccc(C)cc1-n1nnc(-c2nc(-c3ccccc3Cl)no2)c1N	-3%	?
O=C(/C=C/c1ccc2ccccc2c1)c1ccoc1	6%	20µM*
CCOc1cc(/C=C2\C(=O)N(c3nc(-c4ccc(Br)cc4)cs3)N=C2c2ccccc2)ccc1O	?	3.2µM*
COc1ccc2c(c1)Cc1sc(NC(=O)c3ccc(Cl)cc3)nc1-2	-7%	3.2µM*
CC(C)c1ccc(C2N=C(N)Nc3nc4ccccc4n32)cc1 (configuration not stated)	1%	3%
Cc1nc2ccc3nc(NC(=O)c4ccc5c(c4)OCCO5)sc3c2s1	3%	-5%
Cc1ccccc1-c1nc(CS(=O)(=O)CC(=O)NCc2cccc(Cl)c2)c(C)o1	-9%	-6%
Cc1ccc(N2CC(NC(=O)C3CC3)CC2=O)cc1C (configuration not stated)	1%	4%
CCc1ccc(CNC(=O)c2cc(=O)[nH]c3ccc(S(=O)(=O)N4CCCCC4)cc23)cc1	0%	7%
CSc1ccc(C(=S)N2CCN(C)CC2)cc1	3%	11%
COc1ccc(-c2c(C#N)c(SCC(=O)c3cc4ccccc4oc3=O)nc(C)c2C(=O)Nc2ccccc2)cc1	-1%	?
O=[N+]([O-])c1ccccc1N/N=C\c1ccccc1Cl	-3%	20µM*
COc1ccc(C(=O)N/N=C/c2ccc(OC(=O)c3ccccc3)cc2)cc1	0%	?
CCc1nnc(NS(=O)(=O)c2ccc(NC(=S)NC(=O)/C=C/c3ccccc3)cc2)s1	25µM*	1%
SMILES	Cruzain inh Det	Cruzain inh noDet
COc1cc(OC)c2c(-c3cccc(-c4ccc(CO)cc4)c3)cc(=O)oc2c1	-1%	3%
Cc1cc(Cl)ccc1NC(=O)CN1C(=O)COc2ccc(S(=O)(=O)Nc3ccccc3)cc21	-8%	-5%
Cc1ccc(NC(=O)Cn2c(=O)n(Cc3ccc4c(c3)OCO4)c(=O)c3ccccc32)cc1	-3%	5%
O=C(Cc1ccccc1)Nc1nnc(-c2cccc([N+](=O)[O-])c2)s1	-1%	16µM*
N#C/C(=C\Nc1ccccn1)C(=O)c1ccco1	0%	1%
CC(=O)c1cccc(NC(=O)C2CCCN(c3nnc(-n4cccc4)s3)C2)c1 (configuration not stated)	-6%	-1%
